In PubChem BioAssay AID1239 (SRMLSC, 2008) one finds fold change data, which are given here for 103 compounds.

The structures appear in SMILES notation. In all, about 190,000 compounds went through this assay and about 3,100 (1.6%) were called active. The full list was thinned out, with actives kept by preference. Values without a mark were called inactive. No stated cut-off is given here; in the data, active means fold change above about 3.3; inconclusive means no clear call, values can overlap the other calls; inactive means below that.

This assay is described as follows: NF-kB upregulation, human neuronal cells – cell-based, HTS, primary screen (AID 1239). The note with it: NF-kB reporter expression, at 12.5 µM, stronger effect = higher value.
In the case of `COc1ccc(O)c(C(=O)c2cnc3c(c2)c(-c2ccc(F)cc2)c(C#N)c(=O)n3C)c1`, the fold change was 0.93.

`CN(C)c1ccnc2sc3c(=O)n(Cc4ccccc4)cnc3c12`: the fold change is 0.86.

Consider `COC(=O)c1sccc1NC(=O)c1csc2c1CCCC2`, for which the fold change is 1.41.

Consider `Cn1c(=N)n(CC(O)c2cccs2)c2ccccc21` (stereo not drawn), for which the fold change was 1.08.

As for `N#CCC(=O)N/N=C/c1ccc(SCC(=O)Nc2ccccc2)o1`, the fold change was 1.28.

Turning to `CCOC(=O)Cn1nnnc1C`, the fold change is 0.94.

`Cn1cnnc1Sc1ccc(CN2CCN(C3CCCC3)C(CCO)C2)o1` (stereo not drawn): the fold change is 1.08.

With `COc1ccc(C)cc1NC(=O)CSc1ccc(Cl)cc1`, the fold change is 1.29.

As for `COc1ccc(N2CCN(c3ccc([N+](=O)[O-])cc3Cl)CC2)cc1`, the fold change is 0.93.

Regarding `COCCOC(=O)C1=C(C)NC(=O)CC1c1cc2c(cc1Br)OCO2` (stereo not drawn), the fold change was 0.99.

Take `O=C(/C=C/c1ccc(N2CCOCC2)cc1)c1ccccc1`: the fold change is 4.09 (active).

For `O=C(OCC#CCSc1nnc(-c2ccncc2)o1)c1sc2ccccc2c1Cl`, the fold change was 1.38.

Turning to `O=C(c1ccccc1)N1CCN(C(=O)N2CCCCC2)CC1`, the fold change is 1.3.

Turning to `COc1ccc(C2=Nc3cc(C)ccc3OC2)cc1`, the fold change is 6.75 (active).

Regarding `CC1CN(CCCOc2ccccc2-c2ccccc2)CC(C)O1` (stereo not drawn), the fold change is 1.16.

Turning to `CCOc1ccc2nc(Nc3nc4ccc(NC(C)=O)cc4s3)sc2c1`, the fold change was 0.85.

As for `Cc1ccccc1Nc1scc(-c2ccc(Br)cc2)[n+]1-c1ccccc1C`, the fold change is 0.87.

For `Cc1ccnc(Nc2nc3ccccc3s2)n1`, the fold change is 4.25 (active).

As to `Cc1cccc(-n2c(O)c(C=Nc3ccccc3N)c(=O)[nH]c2=O)c1`, the fold change was 4.16 (active).

On to `O=C(NNc1ncnc2c1cnn2-c1ccccc1)c1ccco1`, for which the fold change was 1.27.

As to `CN(C)CCOCCOc1ccc(Cl)c2ccccc12`, the fold change was 0.97.

Regarding `CCOC(=O)CSC1=N/C(=C/c2ccc(-n3cncn3)cc2)C(=O)N1C(C)=O`, the fold change was 4.34 (active).

On to `N/C(=N\OC(=O)Cc1ccc([N+](=O)[O-])cc1)c1ccccn1`, for which the fold change is 1.74.

As for `CCCCOc1ccc(-c2nnc(-c3ccco3)o2)cc1`, the fold change was 3.49 (active).

With `O=C(O)CSc1nnc(-c2ccc3c(c2)OCO3)n1-c1ccccc1`, the fold change is 1.41.

On to `Cc1nc(-c2ccc(Cl)cc2)sc1C(=O)CBr`, for which the fold change was 1.42.

Regarding `CCn1c(CSCc2c(Cl)cccc2Cl)n[nH]c1=S`, the fold change was 1.06.

`Cc1ccc(-c2csc(NNC(=O)c3ccccc3)n2)cc1`: the fold change is 0.64.

As for `O=C(CN1CCOCC1)Nc1ccc(NC(=O)CN2CCOCC2)c(Cl)c1`, the fold change was 1.01.

Take `COc1cccc(/C=C/c2ccc3ccccc3n2)c1OC(C)=O`: the fold change was 3.13.

Regarding `O=C(O)c1ccc(NC(=O)c2cn(-c3ccccc3)nc2-c2ccc(Cl)cc2)cc1`, the fold change was 1.11.

As for `O=C(Nc1ccc(Br)cn1)c1ccc([N+](=O)[O-])o1`, the fold change was 4.41 (active).

As to `COc1ccc(-c2csc(Nc3ccc(O)cc3)n2)cc1`, the fold change was 8.49 (active).

Take `COC(=O)CCNC(=O)c1ccc2[nH]c(C)c(C)c2c1`: the fold change was 0.99.

As for `COC(=O)c1sc(NC(=O)c2csc3c2CCCC3)nc1C`, the fold change was 4.92 (active).

With `COc1ccc(-c2noc(CSc3ccc(C)cc3)n2)cc1`, the fold change is 1.04.

As for `OCC(O)CN(c1ccccc1)c1ccccc1` (stereo not drawn), the fold change is 1.39.

For `CC(C)Cc1cc(C(=O)NCCc2ccccc2)no1`, the fold change was 3.27.

Take `CCn1nc(C)c(CN2CCN(Cc3ccc(OC)c(C)c3C)C(CCO)C2)c1C` (stereo not drawn): the fold change was 1.19.

In the case of `CC(C)Cn1c(N)c(C(=O)COC(=O)CN2C(=O)C3CC=CCC3C2=O)c(=O)n(C)c1=O` (stereo not drawn), the fold change is 0.78.

As for `CCCCSc1nc2ccccc2[nH]1`, the fold change was 2.06.

For the compound `Cc1cccc(CSc2nnc(NC(=O)CSc3nnc(C)s3)s2)c1`, the fold change was 1.18.

As for `CCSc1ccccc1C(=O)Nc1ccc2c(c1)OCO2`, the fold change was 1.88.

Turning to `O=C(c1cnn2ccccc12)N1CCc2ccccc21`, the fold change is 3.74 (active).

Consider `O=C1c2ccccc2C(=O)N1CCC(O)C[N+](=O)[O-]` (stereo not drawn), for which the fold change was 0.98.

For the compound `O=C(NCc1ccccc1)[C@H]1C[C@@H]1[C@H](NP(=O)(c1ccccc1)c1ccccc1)c1ccccc1`, the fold change is 0.77.

In the case of `COc1ccc(NC(=O)Nc2ccc3nc(C)c(C)nc3c2)cc1`, the fold change is 0.77.

Consider `COc1ccc(-c2nn(-c3ccccc3)cc2CN2CCCO2)c(F)c1`, for which the fold change is 1.16.

For the compound `O=C(O)c1ccc(NC(=O)c2cccs2)cc1`, the fold change is 1.13.

Turning to `O=C1CCCC2=C1C(c1cccs1)CC(=O)N2c1ccc(F)cc1` (stereo not drawn), the fold change was 1.01.

In the case of `O=C(O)CSCc1nc2ccccc2s1`, the fold change was 0.98.

Take `COc1cc(-c2nc(-c3ccncc3)no2)cc(OC)c1OC`: the fold change is 0.54.

As for `N/C(=N\OC(=O)Cc1ccccc1[N+](=O)[O-])c1ccc(Br)cc1`, the fold change is 1.12.

For `C/C(=N\Nc1nc2ccccc2[nH]1)c1cccs1`, the fold change was 5.42 (active).

For `CN(Cc1ccc2nsnc2c1)Cc1nc(Cc2cccc(F)c2)no1`, the fold change was 1.05.

As for `O=C(c1ccc2c(c1)N(Cc1ccc(F)cc1)C(=O)c1ccccc1S2(=O)=O)N1CCN(c2ccccn2)CC1`, the fold change was 0.68.

Consider `COc1ccc(-n2c(C)cc(C(=O)CSc3nnc(-c4cccs4)o3)c2C)cc1`, for which the fold change is 0.93.

`NC(N)=N/N=C/c1ccc(Cl)c([N+](=O)[O-])c1`: the fold change was 1.03.

In the case of `CC(C)n1c(=O)[nH]c2cc(C(=O)Nc3ccccc3)ccc21`, the fold change was 1.9.

As for `CN(CCN1CCOCC1)Cc1nc(-c2ccc3c(c2)OCO3)no1`, the fold change is 1.23.

Consider `Cc1ccc(NC(=O)c2csc3c2CCCC3)cc1`, for which the fold change was 1.12.

`Cc1csc(NC(=O)CN2CCCCCC2)n1`: the fold change was 1.18.

In the case of `CCN(CC)CCNS(=O)(=O)c1ccc(/C=C/C(=O)O)cc1`, the fold change was 1.3.

For the compound `COc1cc(C(=O)NCc2ccc(-n3cccc3)cc2)cc(OC)c1OC`, the fold change was 1.25.

Consider `O=c1[nH]n2c(-c3ccccc3)nc(O)c2c2ccccc12`, for which the fold change was 1.02.

For the compound `CCC(CC)NC(=O)CSc1nnc(-c2c[nH]c3ccccc23)o1`, the fold change is 1.09.

For `COc1ccc(CN2CCCC(CNC(=O)c3ccc(F)cc3)C2)cc1OC` (stereo not drawn), the fold change was 1.13.

With `O=C(CN1CCC(O)(c2ccccc2)CC1)Nc1ccc2c(c1)OCCO2`, the fold change was 0.97.

As for `O=C(Cc1cccc2ccccc12)Nc1ccc2oc(-c3ccccc3)nc2c1`, the fold change was 1.24.

Consider `C=CCn1nc(-c2ccccc2)c2c(C)onc2c1=O`, for which the fold change is 1.1.

Regarding `COc1ccc(C(=O)NCC(=O)N/N=C/c2ccc([N+](=O)[O-])s2)cc1OC`, the fold change was 0.62.

Take `C/C(=N\NC(=S)NCc1ccccc1)C1CCCCC1`: the fold change is 1.07.

On to `COc1cc(C(=O)OCc2ccc([N+](=O)[O-])cc2)cc(OC)c1OC`, for which the fold change was 1.05.

Consider `N#C/C=C\Oc1ccc(Cl)cc1N`, for which the fold change is 3.39 (active).

With `CCO/C=C1\C(=O)N(c2ccc(OCC)cc2)C(=O)c2ccccc21`, the fold change was 1.05.

In the case of `CSc1nc(N(C)NC(=O)c2cccc(C)c2)c2ccccc2n1`, the fold change is 3.68 (active).

Take `COC(=O)c1ccc(COC(=O)c2cnccn2)cc1`: the fold change was 1.22.

As to `CN(C)c1ccc(C2Nc3ccccc3C(=O)N2NS(=O)(=O)c2ccccc2)cc1` (stereo not drawn), the fold change was 0.87.

Consider `NC(=O)Cc1nc2scc(-c3ccc(Cl)cc3)c2c(=O)[nH]1`, for which the fold change is 0.99.

With `O=C(NC(=S)Nc1ccc(S(=O)(=O)Nc2ncccn2)cc1)c1cccc(Br)c1`, the fold change is 0.92.

For `COc1cc2c(cc1OC)CN(C(=O)c1cc(=O)c3ccccc3o1)CC2`, the fold change is 0.82.

In the case of `CCCC1(C(=O)OC)NC(c2ccco2)C2C(=O)N(C)C(=O)C21` (stereo not drawn), the fold change is 1.

On to `Cc1nnc(SCCCCSc2nnc(C)c(=O)[nH]2)[nH]c1=O`, for which the fold change was 1.03.

`Cc1cccc(-n2c(C)cc(/C=N\NC(=O)c3cccs3)c2C)c1`: the fold change was 0.9.

Regarding `CCc1ccc2oc(-c3ccc(N)cc3)nc2c1`, the fold change was 5.55 (active).

Regarding `O=S(=O)(c1cccs1)N1CCc2ccccc2C1`, the fold change is 1.07.

With `COc1c(Cl)cc(C(=O)Nc2ccc(Cl)cn2)cc1Cl`, the fold change is 1.49.

With `O=C(O)CCn1c(SCc2cc(=O)n3ccccc3n2)nc2ccsc2c1=O`, the fold change was 1.78.

For the compound `O=C(Nc1ccccc1)c1cc2ccccc2[nH]1`, the fold change was 3.43 (active).

As for `COc1ccccc1N1CCN(/N=C\C(Br)=C\c2ccccc2)CC1`, the fold change was 1.33.

For the compound `N/C(=N\OC(=O)CCC1CCCCC1)c1ccccn1`, the fold change is 4.01 (active).

For `COc1ccccc1CNC(=O)c1ccc(SC)cc1OC`, the fold change is 1.42.

For the compound `CC[n+]1c(C)n(-c2ccccc2)c2ccc(NC(C)=O)cc21`, the fold change is 0.85.

In the case of `O=C(Cc1cccc2ccccc12)NCCC1=CCCCC1`, the fold change was 1.12.

As for `COc1ccc(/C=N/NC(=O)Cn2cc(C(F)(F)F)ccc2=O)cc1`, the fold change was 1.07.

Consider `COc1ccc(C2=NN(c3nc4ccccc4s3)C(=O)C2)cc1`, for which the fold change was 1.02.

For `O=C(Nc1ccccc1)Nc1nc2ccccc2s1`, the fold change is 8.18 (active).

Take `O=C(CN(c1cccc(Cl)c1)S(=O)(=O)c1ccccc1)NN=C1CCCC1`: the fold change was 1.17.

Take `OCCNc1nc2ccccc2[nH]1`: the fold change was 1.02.

Consider `NC(N)=Nc1nc2ccc(Br)cc2c(=O)[nH]1`, for which the fold change is 3.87 (active).

For the compound `O=C(Nc1ccc2sc3ccccc3c(=O)c2c1)c1ccccc1Cl`, the fold change is 6.23 (active).

Take `COc1ccccc1N1CC(O)=C(c2nc3ccccc3s2)C1=N`: the fold change is 0.59.

With `CCCNS(=O)(=O)c1ccc(CCC(=O)N2CCCC2)cc1`, the fold change is 1.25.
